According to PubChem BioAssay (Tox21):
Records with an inconclusive call do not appear. A call without a number means that no potency is given here. Calls of active or inactive are those of the source. Unless noted, calls come from the whole dose curve.

What was measured:
[1] = qHTS assay to identify small molecule antagonists of the sonic hedgehog signaling (Shh) pathway (AID 1259369); note: nearly all actives have a fitted effect of over 45% in size; note: potency is the fitted concentration of half-maximal effect
Summary of the method: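 NIH/3T3-derived 3T3Gli1-Luc cells with stably integrated Gli1-Luc reporter were preincubated 4hr at 37 C, then given compounds in DMSO plus Shh conditioned medium and incubated 24hr. Firefly luciferase luminescence read after 30min reagent at room temperature.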

[2] = qHTS assay to identify small molecule agonists of the androgen receptor (AR) signaling pathway in the presence of an antagonist - cell viability counter screen (AID 1259379; active = well fitted curve in the direction sought with a large enough effect in the repeat runs; an effect the other way counts as inactive or inconclusive; note: series mostly up to about 92 µM; nearly all actives have a fitted effect of over 25% in size)
Summary of the method: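 MDA-kb2 human breast carcinoma cells (stable MMTV-luciferase, AR/GR responsive) were seeded 3,000 cells/well, pre-incubated 5 hr at 37C without CO2, then given 3.0uM nilutamide and compounds at 15 concentrations for 16 hr. Viability was read by CellTiter-Fluor fluorescence.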

[3] = qHTS assay to identify small molecule antagonists of the estrogen receptor beta (ER-beta) signaling pathway - cell viability counter screen (AID 1259382; active = well fitted curve in the direction sought with a large enough effect in the repeat runs; an effect the other way counts as inactive or inconclusive; note: series mostly up to about 92 µM; nearly all actives have a fitted effect of over 55% in size)
Summary of the method: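 ER-beta-UAS-bla HEK293T cells (2,000/well, 2% charcoal-stripped FBS) were pre-incubated 6 hr at 37C, then given compound plus 1nM final 17-beta-estradiol for 16 hr. Viability was read in the same wells by CellTiter-Glo luminescence after 30 min at room temperature.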

[4] = biological target: Estrogen receptor (Homo sapiens) (UniProt P03372); assay: qHTS assay to identify small molecule agonists of the estrogen receptor alpha (ER-alpha) signaling pathway in the presence of an antagonist (AID 1259383); note: top concentration of the series differs between compounds; nearly all actives have a fitted effect of over 15% in size
Estrogen receptor (Homo sapiens), sequence (P03372 whole entry, looked up): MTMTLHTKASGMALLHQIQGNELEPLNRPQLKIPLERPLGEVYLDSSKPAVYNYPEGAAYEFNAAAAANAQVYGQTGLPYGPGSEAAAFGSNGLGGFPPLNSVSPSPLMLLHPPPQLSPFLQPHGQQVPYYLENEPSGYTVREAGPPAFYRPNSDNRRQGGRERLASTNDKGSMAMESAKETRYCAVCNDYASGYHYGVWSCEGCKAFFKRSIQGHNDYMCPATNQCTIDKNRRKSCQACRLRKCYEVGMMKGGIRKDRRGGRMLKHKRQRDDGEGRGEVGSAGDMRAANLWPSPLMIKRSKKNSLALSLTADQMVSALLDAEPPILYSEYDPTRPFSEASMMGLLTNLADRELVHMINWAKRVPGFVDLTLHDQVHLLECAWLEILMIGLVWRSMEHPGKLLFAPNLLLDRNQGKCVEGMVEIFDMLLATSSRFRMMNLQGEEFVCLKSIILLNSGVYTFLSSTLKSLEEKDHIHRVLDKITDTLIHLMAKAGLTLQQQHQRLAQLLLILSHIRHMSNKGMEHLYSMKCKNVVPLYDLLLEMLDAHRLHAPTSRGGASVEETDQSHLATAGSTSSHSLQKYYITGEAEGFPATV
Summary of the method: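 VM7Luc4E2 cells (endogenous full-length ER-alpha, 4×ERE-luciferase) were precultured 5 days in phenol red-free medium with 10% charcoal-stripped FBS, given 10.0nM ICI-182,780 (final), then treated with compounds at 15 concentrations for 22hr at 37C; luminescence read with ONE-Glo.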

[5] = qHTS assay to identify small molecule agonists or antagonists of the thyroid stimulating hormone receptor (TSHR) signaling pathway - wild type cell line counter screen (AID 1259384)
Summary of the method: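 Counter screen in untransfected Hek293: compounds (15-point titration, triplicate) plus phosphodiesterase inhibitor Ro20-1724 added after 18 h plating; 30 min RT. Intracellular cAMP via competitive d2/cryptate immunoassay, 1 h incubation.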

[6] = biological target: Thyrotropin receptor (Homo sapiens) (UniProt P16473); assay: qHTS assay to identify small molecule antagonists of the thyroid stimulating hormone receptor (TSHR) signaling pathway (AID 1259385); note: nearly all actives have a fitted effect of over 20% in size
Thyrotropin receptor (Homo sapiens), sequence (P16473 whole entry, looked up): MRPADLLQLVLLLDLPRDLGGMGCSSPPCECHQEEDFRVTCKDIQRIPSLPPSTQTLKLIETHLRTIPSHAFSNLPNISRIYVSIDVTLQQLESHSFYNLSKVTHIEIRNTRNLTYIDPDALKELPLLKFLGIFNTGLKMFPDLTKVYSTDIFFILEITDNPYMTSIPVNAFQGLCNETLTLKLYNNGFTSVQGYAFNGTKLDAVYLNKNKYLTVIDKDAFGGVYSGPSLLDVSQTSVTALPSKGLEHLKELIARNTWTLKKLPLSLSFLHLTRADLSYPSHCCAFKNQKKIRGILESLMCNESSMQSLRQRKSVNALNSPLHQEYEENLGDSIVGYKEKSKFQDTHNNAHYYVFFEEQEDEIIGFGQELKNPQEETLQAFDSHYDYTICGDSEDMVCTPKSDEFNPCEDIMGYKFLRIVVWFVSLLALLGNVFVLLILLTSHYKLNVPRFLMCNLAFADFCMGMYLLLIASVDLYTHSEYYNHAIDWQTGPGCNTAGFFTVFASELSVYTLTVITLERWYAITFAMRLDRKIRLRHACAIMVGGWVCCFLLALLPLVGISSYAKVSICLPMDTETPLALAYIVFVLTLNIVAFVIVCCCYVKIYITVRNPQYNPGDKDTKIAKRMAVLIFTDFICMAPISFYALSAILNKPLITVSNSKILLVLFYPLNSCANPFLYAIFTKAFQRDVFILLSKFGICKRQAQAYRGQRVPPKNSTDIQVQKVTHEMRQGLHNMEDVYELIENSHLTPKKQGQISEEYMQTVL
Summary of the method: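 Antagonist mode: compound-treated TSHR-expressing HEK293 cells were stimulated with 1.5 ng/mL TSH (final) in presence of Ro20-1724 for 30 min at RT. HTRF cAMP detection after 1 h; each compound tested at 15 concentrations, triplicate.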

[7] = qHTS assay to identify small molecule agonists of the estrogen receptor beta (ER-beta) signaling pathway - cell viability counter screen (AID 1259380; active = well fitted curve in the direction sought with a large enough effect in the repeat runs; an effect the other way counts as inactive or inconclusive; note: nearly all actives have a fitted effect of over 30% in size; note: potency is the fitted concentration of half-maximal effect)
Summary of the method: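 ER-beta-UAS-bla HEK293T cells in medium with 2% charcoal-stripped FBS were preincubated 6 hr at 37C, dosed with compound in DMSO for 16 hr, then after the bla read, CellTiter-Glo was added for 30 min at room temperature; luminescence recorded.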

[8] = biological target: Androgen receptor (Homo sapiens) (UniProt P10275); assay: qHTS assay to identify small molecule agonists of the androgen receptor (AR) signaling pathway in the presence of an antagonist (AID 1259381); note: nearly all actives have a fitted effect of over 15% in size
Androgen receptor (Homo sapiens), sequence (P10275 whole entry, looked up): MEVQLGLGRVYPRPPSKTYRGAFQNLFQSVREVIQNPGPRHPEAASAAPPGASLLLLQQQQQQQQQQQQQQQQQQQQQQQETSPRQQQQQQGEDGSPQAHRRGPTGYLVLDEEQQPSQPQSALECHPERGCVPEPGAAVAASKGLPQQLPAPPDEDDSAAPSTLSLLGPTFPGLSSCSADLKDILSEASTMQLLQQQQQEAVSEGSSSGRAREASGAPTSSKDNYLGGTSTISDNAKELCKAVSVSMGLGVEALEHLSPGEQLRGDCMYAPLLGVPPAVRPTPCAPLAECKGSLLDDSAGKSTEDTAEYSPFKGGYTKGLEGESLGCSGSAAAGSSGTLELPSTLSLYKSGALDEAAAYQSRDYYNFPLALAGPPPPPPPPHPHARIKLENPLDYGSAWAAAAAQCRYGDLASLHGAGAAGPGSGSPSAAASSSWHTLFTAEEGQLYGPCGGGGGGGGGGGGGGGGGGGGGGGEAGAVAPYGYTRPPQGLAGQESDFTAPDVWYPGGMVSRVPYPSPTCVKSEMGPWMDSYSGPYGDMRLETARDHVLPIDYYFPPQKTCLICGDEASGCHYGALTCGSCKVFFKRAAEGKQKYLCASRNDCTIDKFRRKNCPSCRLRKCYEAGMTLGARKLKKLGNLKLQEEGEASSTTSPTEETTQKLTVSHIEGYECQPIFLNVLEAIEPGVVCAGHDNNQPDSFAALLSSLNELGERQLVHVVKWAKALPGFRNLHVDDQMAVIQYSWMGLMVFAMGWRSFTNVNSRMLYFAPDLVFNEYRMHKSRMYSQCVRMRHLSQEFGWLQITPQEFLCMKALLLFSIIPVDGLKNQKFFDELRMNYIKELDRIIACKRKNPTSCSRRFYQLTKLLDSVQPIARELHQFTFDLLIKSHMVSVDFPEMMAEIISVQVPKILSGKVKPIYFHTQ
Summary of the method: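 MDA-kb2 human breast carcinoma cells carrying an MMTV-luciferase reporter (AR- and GR-responsive) were treated with compounds at 15 concentrations plus 3.0uM final nilutamide for 16hr at 37C without CO2; luminescence was read after ONE-Glo addition.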

[9] = biological target: Estrogen receptor beta (Homo sapiens) (UniProt Q92731); assay: qHTS assay to identify small molecule agonists of the estrogen receptor beta (ER-beta) signaling pathway (AID 1259377; active = well fitted activation curve with a large enough effect in the signal ratio in the repeat runs, not every such curve was filed as active; the % refers to the signal ratio)
Estrogen receptor beta (Homo sapiens), sequence (Q92731 whole entry, looked up): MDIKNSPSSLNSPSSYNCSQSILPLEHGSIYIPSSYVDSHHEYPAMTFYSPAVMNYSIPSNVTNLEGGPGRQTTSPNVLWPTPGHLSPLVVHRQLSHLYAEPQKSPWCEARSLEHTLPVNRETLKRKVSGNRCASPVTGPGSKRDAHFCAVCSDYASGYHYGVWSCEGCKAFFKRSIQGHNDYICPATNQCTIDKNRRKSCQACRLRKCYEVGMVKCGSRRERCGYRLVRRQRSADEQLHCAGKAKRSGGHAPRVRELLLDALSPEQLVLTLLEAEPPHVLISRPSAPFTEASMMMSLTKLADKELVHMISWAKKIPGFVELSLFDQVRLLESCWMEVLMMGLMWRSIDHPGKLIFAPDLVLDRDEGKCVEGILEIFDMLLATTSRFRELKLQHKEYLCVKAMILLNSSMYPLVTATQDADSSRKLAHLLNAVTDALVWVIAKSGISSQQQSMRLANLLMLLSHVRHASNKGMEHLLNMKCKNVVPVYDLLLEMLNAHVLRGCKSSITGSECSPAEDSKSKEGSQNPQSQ
Summary of the method: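 ER-beta-UAS-bla HEK293T (GripTite) cells carrying a UAS-driven beta-lactamase reporter, in medium with 2% charcoal-stripped FBS, were exposed to compounds for 16 hr at 37C; LiveBLAzer B/G FRET substrate was then added and fluorescence read after 2 hours at room temperature.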

[10] = biological target: Estrogen receptor beta (Homo sapiens) (UniProt Q92731); assay: qHTS assay to identify small molecule antagonists of the estrogen receptor beta (ER-beta) signaling pathway (AID 1259378; active = well fitted inhibition curve with a large enough effect in the signal ratio in the repeat runs, not every such curve was filed as active; the % refers to the signal ratio)
Summary of the method: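 Antagonist mode: compounds added to beta-lactamase reporter HEK293T ER-beta-UAS cells stimulated with E2 (1nM final), 16 hr at 37C. LiveBLAzer B/G FRET substrate, 2 hours room temperature, fluorescence read-out.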

In the case of `CCCc1c2oc(C(=O)O)cc(=O)c2cc2c(=O)cc(C(=O)O)n(CC)c12`, the Potency [1] is reported as “inactive”, the Potency [2] is reported as “inactive” and the outcome [3] is reported as “inactive”. The Potency [4] was “inactive”, the outcome [5] was “inactive” and the Potency [6] was “inactive”.

With `O=C(O)C(=O)Cc1c[nH]c2ccccc12` the Potency [1] was “inactive”, the Potency [2] was “inactive” and the outcome [3] was “inactive”. The Potency [4] was “inactive” and the outcome [5] was “inactive”.

With `CN(CCCN1c2ccccc2CCc2ccccc21)CC(=O)c1ccc(Cl)cc1` the Potency [1] was 26.6 µM (active), the Potency [2] was “inactive” and the Potency [4] was “inactive”. For the same compound, the outcome [5] was “inactive” and the Potency [6] was “inactive”.

With `CCCC1CCC(=O)O1` (centres undefined) the Potency [1] was “inactive”, the Potency [2] was “inactive” and the Potency [7] was “inactive”. For the same compound, the outcome [5] was “inactive”.

For `C1CSCCS1`, the Potency [1] was “inactive”, the Potency [2] was “inactive” and the Potency [7] was “inactive”. The outcome [3] was “inactive”, the outcome [5] was “inactive” and the Potency [6] was “inactive”.

In the case of `CCOc1ccc2nc(N)sc2c1`, the Potency [1] is reported as “inactive”, the Potency [2] is reported as “inactive” and the outcome [3] is reported as “inactive”. The Potency [4] was “inactive”, the outcome [5] was “inactive” and the Potency [6] was “inactive”.

In the case of `CCCN(CCC)C(=O)C(CCC(=O)O)NC(=O)c1ccccc1` (centres undefined), the Potency [1] is reported as “inactive”, the Potency [7] is reported as “inactive” and the outcome [3] is reported as “inactive”.

In the case of `OCc1ccccc1O`, the Potency [1] is reported as “inactive”, the Potency [2] is reported as “inactive” and the outcome [3] is reported as “inactive”. For the same compound, the outcome [5] was “inactive”.

With `CC/C=C\CCOC(=O)C(C)C` the Potency [1] was “inactive”, the Potency [2] was “inactive” and the Potency [7] was “inactive”. For the same compound, the Potency [4] was “inactive”, the outcome [5] was “inactive” and the Potency [6] was “inactive”.

For `COc1ccc2nc(NC(=O)Nc3ccccc3)sc2c1`, the Potency [1] was “inactive”, the Potency [2] was “inactive” and the Potency [7] was 10.6 µM (active). For the same compound, the outcome [5] was “inactive” and the Potency [6] was “inactive”.

In the case of `CCCNC(C)C(=O)Nc1c(C)csc1C(=O)OC` (centres undefined), the Potency [1] is reported as “inactive”, the Potency [2] is reported as “inactive” and the outcome [3] is reported as “inactive”. For the same compound, the Potency [4] was “inactive”, the outcome [5] was “inactive” and the Potency [6] was “inactive”.

In the case of `CC(C)(C)c1cccc(O)c1`, the Potency [1] is reported as “inactive”, the Potency [7] is reported as “inactive” and the Potency [8] is reported as “inactive”. The outcome [3] was “inactive”, the Potency [4] was “inactive” and the outcome [5] was “inactive”.

With `CC1CN(c2ccccc2)NC1=O` (centres undefined) the Potency [1] was “inactive”, the Potency [2] was “inactive” and the outcome [3] was “inactive”. For the same compound, the outcome [5] was “inactive” and the Potency [6] was “inactive”.

With `COc1nc(C)nc(NC(=O)NS(=O)(=O)c2ccccc2OCCCl)n1` the Potency [1] was “inactive”, the Potency [2] was “inactive” and the outcome [3] was “inactive”. The Potency [4] was “inactive”.

With `CCOC(=O)COc1ccc2c(c1)CC(NCC(O)c1cccc(Cl)c1)CC2` (centres undefined) the Potency [1] was 27.5 µM (active), the outcome [3] was “inactive” and the Potency [4] was “inactive”. For the same compound, the outcome [5] was “inactive”.

In the case of `C[C@]12CCC(=O)C=C1CC[C@@H]1[C@@H]2CC[C@@]2(C)[C@H]1CC[C@]2(O)C(=O)CO`, the Potency [1] is reported as “inactive”, the Potency [2] is reported as “inactive” and the Potency [7] is reported as “inactive”. For the same compound, the Potency [4] was “inactive”, the outcome [5] was “inactive” and the Potency [6] was “inactive”.

In the case of `CCCNC(C)(C)COC(=O)c1ccccc1`, the Potency [1] is reported as “inactive”, the outcome [3] is reported as “inactive” and the Potency [4] is reported as “inactive”. The outcome [5] was “inactive” and the Potency [6] was “inactive”.

In the case of `CN1C(=O)CC(c2ccccc2)C1=O` (centres undefined), the Potency [1] is reported as “inactive”, the Potency [2] is reported as “inactive” and the Potency [7] is reported as “inactive”. The outcome [3] was “inactive”, the outcome [5] was “inactive” and the Potency [6] was “inactive”.

For `CCCCCCC`, the Potency [1] was “inactive”, the Potency [2] was “inactive” and the Potency [7] was “inactive”. For the same compound, the outcome [3] was “inactive”, the Potency [4] was “inactive” and the outcome [5] was “inactive”. The Potency [6] was “inactive”.

For `CCCCCCCCCCCCOCCOS(=O)(=O)O`, the Potency [1] was “inactive”, the Potency [7] was 48.6 µM (active) and the Potency [4] was “inactive”. The outcome [5] was “inactive”.

With `CCCCNc1cc(C(=O)O)cc(S(N)(=O)=O)c1Oc1ccccc1` the Potency [1] was “inactive”, the Potency [2] was “inactive” and the outcome [3] was “inactive”. The outcome [5] was “inactive” and the Potency [6] was “inactive”.

For `C=CCc1cc(OC)c(O)c(C(=O)NCCO)c1`, the Potency [1] was “inactive”, the Potency [2] was “inactive” and the Potency [7] was “inactive”. The outcome [3] was “inactive”, the Potency [4] was “inactive” and the outcome [5] was “inactive”. The Potency [6] was “inactive”.

With `C/C(=N\O)[C@@H](C)NCC(C)(C)CN[C@H](C)/C(C)=N/O` the Potency [1] was “inactive”, the Potency [2] was “inactive” and the Potency [7] was “inactive”. For the same compound, the outcome [3] was “inactive”, the outcome [5] was “inactive” and the Potency [6] was “inactive”.

In the case of `NC/C=C/C(=O)O`, the Potency [1] is reported as “inactive”, the Potency [2] is reported as “inactive” and the Potency [7] is reported as “inactive”. For the same compound, the outcome [5] was “inactive” and the Potency [6] was “inactive”.

In the case of `O=C(O)[C@@H]1CSCN1`, the Potency [1] is reported as “inactive”, the Potency [2] is reported as “inactive” and the Potency [7] is reported as “inactive”. For the same compound, the outcome [3] was “inactive”, the outcome [5] was “inactive” and the Potency [6] was “inactive”.

With `CC(=O)N[C@@H](CC(C)C)C(=O)O` the Potency [1] was “inactive”, the Potency [2] was “inactive” and the Potency [7] was “inactive”. For the same compound, the Potency [4] was “inactive”.

In the case of `Clc1cccc(-c2cc(Cl)cc(Cl)c2)c1`, the Potency [1] is reported as “inactive”, the Potency [2] is reported as “inactive” and the outcome [3] is reported as “inactive”. The Potency [4] was “inactive” and the outcome [5] was “inactive”.

For `O=C(O)[C@@H](O)[C@H](O)[C@H](O)[C@@H](O)C(=O)O`, the Potency [1] was “inactive”, the Potency [2] was “inactive” and the Potency [7] was “inactive”. For the same compound, the outcome [3] was “inactive”, the outcome [5] was “inactive” and the Potency [6] was “inactive”.

With `CCNCCO` the Potency [1] was “inactive”, the Potency [2] was “inactive” and the Potency [7] was “inactive”. The outcome [3] was “inactive”, the outcome [5] was “inactive” and the Potency [6] was “inactive”.

In the case of `O=Cc1ccc(F)c(Br)c1`, the Potency [1] is reported as “inactive”, the Potency [2] is reported as “inactive” and the Potency [4] is reported as “inactive”. For the same compound, the outcome [5] was “inactive” and the Potency [6] was “inactive”.

In the case of `CC/C=C\CCOC(=O)CCCCC`, the Potency [1] is reported as “inactive”, the Potency [2] is reported as “inactive” and the Potency [7] is reported as “inactive”. For the same compound, the outcome [3] was “inactive”, the Potency [4] was “inactive” and the outcome [5] was “inactive”. The Potency [6] was “inactive”.

For `Cc1ccccc1C(=O)Nc1ccc(C(=O)N2CCCC(O)c3cc(Cl)ccc32)c(C)c1` (centres undefined), the Potency [1] was “inactive”, the Potency [2] was “inactive” and the outcome [3] was “inactive”.

With `O=C1CCCCC1C1CCCCC1` (centres undefined) the Potency [1] was “inactive”, the Potency [2] was “inactive” and the Potency [7] was “inactive”. For the same compound, the outcome [3] was “inactive”, the Potency [4] was “inactive” and the outcome [5] was “inactive”. For the same compound, the Potency [6] was “inactive”.

For `CC(C)S`, the Potency [1] was “inactive”, the Potency [7] was “inactive” and the outcome [3] was “inactive”. For the same compound, the Potency [4] was “inactive”, the outcome [5] was “inactive” and the Potency [6] was “inactive”.

In the case of `CC(=O)OC(C)OC(C)=O`, the outcome [9] is reported as “inactive”, the Potency [10] is reported as “inactive” and the Potency [2] is reported as “inactive”. For the same compound, the Potency [7] was “inactive”, the Potency [8] was “inactive” and the outcome [3] was “inactive”. The outcome [5] was “inactive” and the Potency [6] was “inactive”.
